# Laboratory results published in PubChem BioAssay (Tox21).
# Inconclusive results are not listed. The source made the active and inactive calls. Calls follow the shape of the dose curve; as a rule, active = well fitted activation curve with a large enough effect in the repeat runs; inconclusive = weak or mixed curves; inactive = flat fitted curve, though single readings scatter.
# Assay: A CellTox Green Cytotoxicity Assay to monitor cytotoxicity in HEK293 cells - 24 hour (AID 1224875); also: nearly all actives have a fitted effect of over 45% in size
# Settings: CellTox Green fluorescence; series mostly up to 76.8 µM; activity change: at the top concentration
# Text: National Center for Advancing Translational Sciences [NCATS]
# NIH Chemical Genomics Center [NCGC]
# U.S. Environmental Protection Agency [EPA]
# National Institutes of Environmental Health Sciences [NIEHS]
# National Toxicology Program [NTP]
# Cell-based models are critical for drug discovery. Determining the natural cytotoxic effects resulting from test compounds is an essential research activity. A CellTox Green Cytotoxicity Assay to monitor cytotoxicity in real time of continues cell culture during 40 hours of the compound treatment was used to screen Tox21 10K library compounds in Hek293 cells. CellTox Green Cytotoxicity Assay is a nonlytic, homogeneous, biofluorescent method to measure cytotoxicity in cell culture after experimental manipulation. The assay system uses a proprietary asymmetric cyanine dye that is excluded from viable cells but preferentially stains the dead cell's DNA. […] Viable cells produce no appreciable increases in fluorescence. Therefore, the fluorescence signal produced by the binding interaction with dead cell DNA is proportional to cytotoxicity.
# The mixture of Hek293 cell suspension and reagents were dispensed at 600cells/6 ul/well in 1536-well tissue culture treated black solid bottom plates using a Multidrop dispenser. After the assay plates were incubated at a 37 C/5% CO2 incubator for 5 hours, 23 nL of compounds dissolved in DMSO, positive and negative controls was transferred to the assay plate by a pintool work station. The plates were incubated at 37 C for 40 hours. The fluorescence intensity were measured at 0h, 8h, 16h, 24h, 32h and 40h time points using ViewLux plate reader during compound treatment.
# % is scaled to controls: 0 for no effect and ±100 for the full control effect; potency is read from the fitted curve at half-maximal effect.
Structure (SMILES),activity change,Potency
CC(C)c1ccccc1,2.29% (inactive),–
COc1ccc(Nc2ccc(OC)cc2)cc1,3% (inactive),–
O=C(O)CN(CCN(CC(=O)O)CC(=O)O)CCN(CC(=O)O)CC(=O)O,"15.9% [at 15.8 µM, active compounds read high] (inactive)",–
O=C(CCCl)NCc1ccccc1,"0.828% [at 35.3 µM, active compounds read high] (inactive)",–
C1CSCCS1,0.91% (inactive),–
CCOc1ccccc1N,8.51% (inactive),–
CCOc1ccc(NS(=O)(=O)c2ccc(N)cc2)nn1,"-0.696% [at 35.3 µM, active compounds read high] (inactive)",–
CCOC(=O)NCCC[Si](OCC)(OCC)OCC,-9.12% (inactive),–
C[C@@H]1CN(c2c(F)c(F)c3c(=O)c(C(=O)O)cn(C4CC4)c3c2F)C[C@H](C)N1,"0.295% [at 15.8 µM, active compounds read high] (inactive)",–
O=Cc1ccc(F)c(Br)c1,14.1% (inactive),–
OC[C@H]1O[C@@H](O[C@H]2[C@H](O)[C@@H](O)[C@H](O)O[C@@H]2CO)[C@H](O)[C@@H](O)[C@H]1O,-22.2% (inactive),–
O=C(CC(=O)C(F)(F)F)c1ccccc1,8.41% (inactive),–
Nc1cccc(S(=O)(=O)O)c1,2.79% (inactive),–
CC(C)(CO)[C@@H](O)C(=O)NCCC(=O)O,4.87% (inactive),–
CCCNC(C)C(=O)Nc1c(C)csc1C(=O)OC (stereo not given),"-13.1% [at 35.3 µM, active compounds read high] (inactive)",–
Cc1ccc([N+](=O)[O-])cc1Cl,2.32% (inactive),–
CN1CCN(c2c(F)cc3c(=O)c(C(=O)O)cn(CCF)c3c2F)CC1,–,5.35 µM (active)
CCCCCCCCCC/C=C/C#N,-0.535% (inactive),–
CC(C)(C)C1CCCCC1=O (stereo not given),-1.14% (inactive),–
CCOc1ccc(OCC)c(Cl)c1,2.26% (inactive),–

Structure (SMILES),activity change,Potency
OCC(CBr)(CBr)CBr,-3.73% (inactive),–
CC(=O)OC1C2(C)CCC(C2)C1(C)C (stereo not given),2.16% (inactive),–
CCOC(=O)C1CC(=O)C(=C(O)C2CC2)C(=O)C1 (stereo not given),19.1% (inactive),–
Clc1cccc(-c2cc(Cl)cc(Cl)c2)c1,–,42.1 µM (active)
CC(C)C1=CC2=CC[C@@H]3[C@](C)(CCC[C@@]3(C)C(=O)O)[C@H]2CC1,11% (inactive),–
CC(C)C[C@H](NC(=O)OCC1c2ccccc2-c2ccccc21)C(=O)O,-2.14% (inactive),–
Cc1ccc(C)c(N)c1,6% (inactive),–
O=C1CCCCC1C1CCCCC1 (stereo not given),3.19% (inactive),–
C=C(C)C(=O)OCCOP(=O)(O)O,-9.8% (inactive),–
CCCCNc1ccc(C(=O)OCCN(CC)CC)cc1,"-2.59% [at 35.3 µM, active compounds read high] (inactive)",–
COc1cc2c(cc1N)oc1ccccc12,0.318% (inactive),–
CC(C)Nc1nc(N)nc(Cl)n1,4.77% (inactive),–
CCOC(=O)c1cc(=O)c2c(OCC(COc3cccc4oc(C(=O)OCC)cc(=O)c34)OC(=O)[C@@H](N)CCCCN)cccc2o1,"-19.9% [at 35.3 µM, active compounds read high] (inactive)",–
Oc1ccccc1F,10% (inactive),–
CC(C)NCC(O)COc1ccc(CCOCC2CC2)cc1 (stereo not given),"2.17% [at 35.3 µM, active compounds read high] (inactive)",–
CCCCNc1cc(C(=O)O)cc(S(N)(=O)=O)c1Oc1ccccc1,"-15.1% [at 35.3 µM, active compounds read high] (inactive)",–
CC[C@H]1CC[C@H](NCc2cc3c(cc2OC)[C@H]2C[C@H]2C(=O)N3C)[C@H](c2ccccc2)N1,2.42% (inactive),–
NNS(=O)(=O)c1ccc(Oc2ccc(S(=O)(=O)NN)cc2)cc1,0.319% (inactive),–
O=Cc1ccc(O)c(O)c1O,"3.74% [at 35.3 µM, active compounds read high] (inactive)",–
CN1C(=O)CC(c2ccccc2)C1=O (stereo not given),"-10.5% [at 35.3 µM, active compounds read high] (inactive)",–
